Source: PubChem BioAssay
A selection: hits, their analogues and other compounds. The true share with any hit is near 1.6%.
Efflux pump inh – antifungal efflux pump inhibition, Nile Red retention. 330,000 tested, 0.44% active. S. cerevisiae Candida pump triplex. inhibition, % at 10 µM. AID 485275;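 active means plate passing quality check with inhibition over a set limit, or well fluorescence over plate mean plus 4 SD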;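 further: Nile Red retained in pooled yeast measured as flow cytometry median fluorescence; 0% = buffer negative control and 100% = Enniatin B positive control; higher means more Nile Red kept so more efflux inhibition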
GRK2 aptamer HTS – human GRK2 inhibition via aptamer displacement. AID 488847. inhibition of aptamer binding, % at 10 µM. 330,000 tested, 0.59% active. bead flow cytometry, FAM-aptamer displacement from GRK2. P25098;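 active means inhibition of aptamer binding above 40%, roughly 3 SD of noise, on plates passing a quality check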;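 further: median bead fluorescence of bound FAM aptamer so fluorescent compounds give negative values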
Yeast superoxide – lowers age-related superoxide in aged yeast cells. S. cerevisiae aged cells, superoxide DHE fluorescence; active compounds read low. superoxide response (% of plate mean), % at 10 µM. 330,000 tested, 0.18% active. AID 2690;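 active means superoxide response under a set limit, about three screen SD below normal, cut at about 65% in these data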;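 further: yeast aged for seven days with compound at 30 °C before DHE staining; 100% = average MFI of all compound-treated wells on the plate with controls excluded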
ATG4B inhibitor – blocks human ATG4B protease cleavage of LC3 substrate | Q9Y4P1 | ATG4B cleavage of LC3-PLA2, NBD-HPC fluorescence, 1 h | inhibition, % at 8.33 µM | 340,000 tested, 0.51% active | AID 504462; in the data active means inhibition above about 40%
Target sequence (Q9Y4P1 whole entry, looked up): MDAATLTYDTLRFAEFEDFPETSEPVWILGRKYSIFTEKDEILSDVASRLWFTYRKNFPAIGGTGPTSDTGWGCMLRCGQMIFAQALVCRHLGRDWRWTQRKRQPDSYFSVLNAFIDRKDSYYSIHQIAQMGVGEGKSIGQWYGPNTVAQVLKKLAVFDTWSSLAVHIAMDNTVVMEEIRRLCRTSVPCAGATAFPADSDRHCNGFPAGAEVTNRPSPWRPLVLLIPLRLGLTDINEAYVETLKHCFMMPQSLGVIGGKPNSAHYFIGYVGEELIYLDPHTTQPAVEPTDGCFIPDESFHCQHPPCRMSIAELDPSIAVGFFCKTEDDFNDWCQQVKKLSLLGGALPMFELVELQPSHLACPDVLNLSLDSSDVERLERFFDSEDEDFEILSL
Cmpd fluor yeast – flagged as fluorescent in efflux inhibitor counter-screen; AID 588517; shares compounds with Efflux pump inh; fluorescence ratio to DMSO, % at 10 µM; 1,700 tested, 4% active; S. cerevisiae AD/pABC3, compound fluorescence, flow cytometry;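 active means fluorescence ratio to DMSO above its plate's cutoff, the plate mean ratio plus 5 SD, cut at about 210% in these data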;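 further: unstained yeast with no Nile Red so the signal is compound autofluorescence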
Mdr1 pump inh – Candida Mdr1 efflux pump inhibition; shares compounds with Efflux pump inh; S. cerevisiae AD/CaMDR1, Nile Red efflux, flow cytometry; inhibition, % at 10 µM; 1,700 tested, 1% active; AID 588518; in the data active means inhibition above about 26%;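 further: 0% = DMSO vehicle and 100% = reference inhibitor; higher means more Nile Red retained so more efflux inhibition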
CaCdr2 efflux inh – Candida Cdr2 efflux pump inhibition; shares compounds with Efflux pump inh; AID 588520; Nile Red retention ratio vs DMSO, % at 10 µM; S. cerevisiae AD/CaCDR2, Nile Red retention, flow cytometry; 1,700 tested, 4% active; in the data active means Nile Red retention ratio vs DMSO above about 190%;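 further: higher ratio means more blocking of Cdr2 efflux of the dye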
Cdr1 pump inh – Candida Cdr1 efflux pump inhibition. 1,700 tested, 1% active. shares compounds with Efflux pump inh. S. cerevisiae AD/CaCDR1, Nile Red efflux, flow cytometry. inhibition, % at 10 µM;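 active means inhibition above the screen-wide mean plus twice its standard deviation, cut at about 32% in these data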
Starred values were filed as active, the others as inactive.

For CCn1nnc2cc(C(=O)O)ccc21 the results were Efflux pump inh 0, GRK2 aptamer HTS 4, Yeast superoxide 113 and ATG4B inhibitor 1.
For Cc1ccc(NCC(=O)N=Nc2c(O)[nH]c3ccc([N+](=O)[O-])cc23)cc1 the results were Efflux pump inh 0, GRK2 aptamer HTS 2, Yeast superoxide 119 and ATG4B inhibitor 0.
O=C(c1ccc(F)cc1F)N1CCN(S(=O)(=O)c2ccc3c(c2)OCCO3)CC1 was read as Efflux pump inh 0, GRK2 aptamer HTS 0, Yeast superoxide 101 and ATG4B inhibitor 3.
`C=CCn1c(=S)[nH]c2sccc2c1=O` gave Efflux pump inh 0.8*, GRK2 aptamer HTS 0, Yeast superoxide 99, ATG4B inhibitor 2, Cmpd fluor yeast 95, Mdr1 pump inh 0, CaCdr2 efflux inh 98 and Cdr1 pump inh 0.
For COc1ccc2cc(C#N)c(SCC(=O)N3CC(=O)Nc4ccccc43)nc2c1 the results were Efflux pump inh 0, GRK2 aptamer HTS 0, Yeast superoxide 101 and ATG4B inhibitor -6.
Cc1ccc(-c2c[n+](Cc3cccc(Cl)c3)c3n2CCC3)cc1 was read as Efflux pump inh 0, GRK2 aptamer HTS 0, Yeast superoxide 106, ATG4B inhibitor -3, Cmpd fluor yeast 107, Mdr1 pump inh 0, CaCdr2 efflux inh 107 and Cdr1 pump inh 0.
Screening Cc1noc(C)c1COc1cccc(C(=O)NC(C)(C)C)c1 returned Efflux pump inh 0, GRK2 aptamer HTS 2, Yeast superoxide 112 and ATG4B inhibitor 4.
For O=C(c1cccs1)c1no[n+]([O-])c1C(=O)c1cccs1 the results were Efflux pump inh 0.9*, GRK2 aptamer HTS 0, Yeast superoxide 102, ATG4B inhibitor -8, Cmpd fluor yeast 107, Mdr1 pump inh 2, CaCdr2 efflux inh 287* and Cdr1 pump inh 0.
For CCCOC(=O)c1ccc(NC(=O)C2C3CCC(C3)C2C(=O)O)cc1 (configuration not stated) the results were Efflux pump inh 15*, GRK2 aptamer HTS 0, Yeast superoxide 85, ATG4B inhibitor -1, Cmpd fluor yeast 105, Mdr1 pump inh 0, CaCdr2 efflux inh 102 and Cdr1 pump inh 0.
For CCN(C(=O)C1CC1)C1CCS(=O)(=O)C1 (configuration not stated) the results were Efflux pump inh 0, GRK2 aptamer HTS 1, Yeast superoxide 107 and ATG4B inhibitor 1.
`CNC(=S)Nc1ccc(C)cc1` gave Efflux pump inh 11*, GRK2 aptamer HTS 2, Yeast superoxide 94, ATG4B inhibitor -1, Cmpd fluor yeast 100, Mdr1 pump inh 0, CaCdr2 efflux inh 102 and Cdr1 pump inh 0.
For Cc1ccccc1SCC(=O)Nc1cc(S(=O)(=O)N2CCOCC2)ccc1N1CCOCC1 the results were Efflux pump inh 0.8*, GRK2 aptamer HTS 2, Yeast superoxide 108, ATG4B inhibitor -3, Cmpd fluor yeast 108, Mdr1 pump inh 0, CaCdr2 efflux inh 110 and Cdr1 pump inh 0.
Screening Cc1cccn2c(=O)nc(SCC(=O)Nc3ccc4c(c3)OCO4)nc12 returned Efflux pump inh 0, GRK2 aptamer HTS 9, Yeast superoxide 103 and ATG4B inhibitor -10.
For Cc1sc(NC(=S)NC(=O)c2cccs2)nc1-c1ccc(C(C)C)cc1 the results were Efflux pump inh 0.9*, GRK2 aptamer HTS 1, Yeast superoxide 100, ATG4B inhibitor -6, Cmpd fluor yeast 103, Mdr1 pump inh 0, CaCdr2 efflux inh 94 and Cdr1 pump inh 0.
`CC1=C(C)C(=O)C(N2CCOCC2)=CC1=O` gave ATG4B inhibitor 10.
For O=C(c1cccc(F)c1)N1CCCN(C(=O)c2cccc(F)c2)CC1 the results were Efflux pump inh 0, GRK2 aptamer HTS 1, Yeast superoxide 103 and ATG4B inhibitor 0.
Screening CCOc1ccc(/C=C/C(=O)c2c(O)c3ccccc3oc2=O)cc1 returned Efflux pump inh 0, GRK2 aptamer HTS 7, Yeast superoxide 133 and ATG4B inhibitor -2.
Screening Cc1ccc(-n2c(Cl)c(Cl)nc(Cl)c2=O)cc1 returned Efflux pump inh 1, GRK2 aptamer HTS 2, Yeast superoxide 123 and ATG4B inhibitor -10.
C[C@H](CO)N1C[C@H](C)[C@@H](CN(C)Cc2ccc(-c3ccccc3)cc2)Oc2c(NC(=O)Nc3ccc(C(F)(F)F)cc3)cccc2C1=O was read as Efflux pump inh 0, GRK2 aptamer HTS 0, Yeast superoxide 91, ATG4B inhibitor 6, Cmpd fluor yeast 92, Mdr1 pump inh 0, CaCdr2 efflux inh 112 and Cdr1 pump inh 0.
`Cc1cc(NC(=O)CCC(=O)N(Cc2ccco2)C(C(=O)NC2CCCCC2)c2ccccc2)no1` (configuration not stated) gave Efflux pump inh 0, GRK2 aptamer HTS 2, Yeast superoxide 99, ATG4B inhibitor -9, Cmpd fluor yeast 104, Mdr1 pump inh 0, CaCdr2 efflux inh 119 and Cdr1 pump inh 0.
`CC(OC(=O)c1ccc(-c2ccc([N+](=O)[O-])cc2)o1)C(=O)NC(N)=O` (configuration not stated) gave Efflux pump inh 0, GRK2 aptamer HTS 4, Yeast superoxide 102 and ATG4B inhibitor -1.
Screening CCN=C1S/C(=C\c2ccc(N3CCOCC3)cc2C)C(=O)N1CC returned Efflux pump inh 0, GRK2 aptamer HTS 0, Yeast superoxide 114 and ATG4B inhibitor -8.
For O=C1/C(=C\c2ccc(O)cc2)SC(=S)N1/N=C/c1ccc(O)cc1 the results were Efflux pump inh 0, GRK2 aptamer HTS 3, Yeast superoxide 85, ATG4B inhibitor 15, Cmpd fluor yeast 97, Mdr1 pump inh 0, CaCdr2 efflux inh 106 and Cdr1 pump inh 0.
`CC(CN1CCCCC1)C(=O)NNC(=O)C12CC3CC(CC(C3)C1)C2` (configuration not stated) gave Efflux pump inh 0, GRK2 aptamer HTS 13, Yeast superoxide 110 and ATG4B inhibitor -16.
